Experimental data taken from PubChem BioAssay (EPA / NIEHS).
“And” between values parts separate entries of the source, which are not always exact repeats. Equal entries are not always repeated. Records with an inconclusive call do not appear. The source made the active and inactive calls. How the source made its calls: active means hit-call score of the fitted dose curve at least 0.9, where 1 is the maximum; inconclusive means response in the unintended direction; inactive means score below 0.9.

target: Cellular tumor antigen p53 (Homo sapiens) (UniProt P04637); assay: TOX21_p53_BLA_p3_ratio: Tox21 HCT-116 p53 Agonism Beta-lactamase Assay, Ratio, Phase 3 (AID 2283596)
Summary of the method: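 Cells were seeded at 4000/well, rested 5 h at 37C, then dosed with DMSO compound solutions (217-fold dilution) for 16 h. CCF4-AM substrate was loaded for 2 h at room temperature, and the 460/530 nm emission ratio was fitted for gain of signal versus DMSO.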

Chain of Cellular tumor antigen p53 (Homo sapiens) (P04637 whole entry, looked up): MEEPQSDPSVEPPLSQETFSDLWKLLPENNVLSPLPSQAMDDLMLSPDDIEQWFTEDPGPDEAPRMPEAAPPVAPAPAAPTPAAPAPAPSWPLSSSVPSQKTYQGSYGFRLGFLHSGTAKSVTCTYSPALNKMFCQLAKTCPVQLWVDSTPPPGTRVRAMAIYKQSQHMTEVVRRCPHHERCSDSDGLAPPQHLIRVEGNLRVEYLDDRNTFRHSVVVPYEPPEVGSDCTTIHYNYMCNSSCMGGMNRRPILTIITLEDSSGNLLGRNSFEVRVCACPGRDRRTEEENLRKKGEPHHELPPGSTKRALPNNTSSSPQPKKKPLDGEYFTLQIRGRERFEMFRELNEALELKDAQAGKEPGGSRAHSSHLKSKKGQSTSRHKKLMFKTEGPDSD

SMILES | AC50 | outcome
O=C(Nc1cccc([N+](=O)[O-])c1)c1cc2ccccc2cc1O | 1.1 µM (active) | 
Cc1cc(Cc2cc(C)cc(C(C)(C)C)c2O)c(O)c(C(C)(C)C)c1 | 44.8 µM (active) and 57.1 µM (active) | 
CCC(=O)O |  | inactive
O=C(O)c1cccc(C(=O)O)n1 |  | inactive
CCOCCOCC |  | inactive
CCCCCCC(C)(C)C(=O)O |  | inactive
CCOC(C)=O |  | inactive
NS(=O)(=O)O |  | inactive
CCCCCCCCCCCCCC[n+]1ccccc1 | 14.1 µM (active) | 
C[C@]12CC[C@@H]3c4ccc(O)cc4CC[C@H]3[C@@H]1CC[C@@H]2OC(=O)CCC1CCCC1 |  | inactive
Cc1ccc(C)c(S(=O)(=O)O)c1 |  | inactive
Clc1ccc(Nc2nnc(Cc3ccncc3)c3ccccc23)cc1 |  | inactive
O=C1OC(=O)c2cc(-c3ccc4c(c3)C(=O)OC4=O)ccc21 |  | inactive
CCCCCCCCC1CCC(=O)O1 (stereo not given) |  | inactive
CC(O)COc1ccccc1 (stereo not given) |  | inactive
C=CC(C)(CCC=C(C)C)OC(C)=O (stereo not given) |  | inactive
O=C(NO)c1ccccc1 |  | inactive
Cc1ccc(C(=O)c2ccccc2)cc1 |  | inactive
O=C(O)C(=O)O |  | inactive
O=C(c1cc(O)c(O)c(O)c1)c1ccc(O)c(O)c1O | 60.9 µM (active) and 84.5 µM (active) | 
O=C(Nc1ccc(Cl)c(Cl)c1)c1cc(Cl)cc(Cl)c1O | 0.434 µM (active) | 
CCCCCC(C)OC(=O)COc1ccc(Cl)c2cccnc12 (stereo not given) |  | inactive
CC1=NN(c2ccccc2)C(=O)C1 |  | inactive
Cc1cc(C(C)(C)C)c(O)c(C(C)(C)C)c1 |  | inactive
COCN(COC)c1nc(N(COC)COC)nc(N(COC)COC)n1 |  | inactive
COC(=O)CC(C(C)=O)C(=O)OC (stereo not given) |  | inactive
CC(=O)Nc1ccc(S(N)(=O)=O)cc1 |  | inactive
CCCCCCCCCCCCOC(=O)c1cc(O)c(O)c(O)c1 | 57.6 µM (active) and 81.5 µM (active) | 
NCc1cccc(CN)c1 |  | inactive
CCC(=O)C=Cc1ccc(OC)cc1 |  | inactive

target: Cellular tumor antigen p53 (Homo sapiens) (UniProt P04637); assay: TOX21_p53_BLA_p5_ratio: Tox21 HCT-116 p53 Agonism Beta-lactamase Assay, Ratio, Phase 5 (AID 2283599)
Summary of the method: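 HCT-116 p53-bla cells (4000/well) plated 5 h, dosed with compound (217-fold DMSO dilution) for 16 h at 37 C; CCF4-AM substrate 2 h at room temperature. Activity is the 460/530 nm emission ratio (405 nm excitation), fitted in gain-of-signal direction versus DMSO.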

SMILES | AC50 | outcome
O=C(Nc1cccc([N+](=O)[O-])c1)c1cc2ccccc2cc1O | 4.65 µM (active) | 
Cc1cc(Cc2cc(C)cc(C(C)(C)C)c2O)c(O)c(C(C)(C)C)c1 | 33.6 µM (active) and 41.4 µM (active) | 
CCC(=O)O |  | inactive
O=C(O)c1cccc(C(=O)O)n1 |  | inactive
CCOCCOCC |  | inactive
CCCCCCC(C)(C)C(=O)O |  | inactive
CCOC(C)=O |  | inactive
NS(=O)(=O)O |  | inactive
CCCCCCCCCCCCCC[n+]1ccccc1 |  | inactive
C[C@]12CC[C@@H]3c4ccc(O)cc4CC[C@H]3[C@@H]1CC[C@@H]2OC(=O)CCC1CCCC1 |  | inactive
Clc1ccc(Nc2nnc(Cc3ccncc3)c3ccccc23)cc1 |  | inactive
CCN(CC)CC |  | inactive
O=C1OC(=O)c2cc(-c3ccc4c(c3)C(=O)OC4=O)ccc21 |  | inactive
CCCCCCCCC1CCC(=O)O1 (stereo not given) |  | inactive
CC(O)COc1ccccc1 (stereo not given) |  | inactive
C=CC(C)(CCC=C(C)C)OC(C)=O (stereo not given) |  | inactive
O=C(NO)c1ccccc1 |  | inactive
Cc1ccc(C(=O)c2ccccc2)cc1 |  | inactive
O=C(O)C(=O)O |  | inactive
O=C(c1cc(O)c(O)c(O)c1)c1ccc(O)c(O)c1O | 86.8 µM (active) and 74.6 µM (active) | 
O=C(Nc1ccc(Cl)c(Cl)c1)c1cc(Cl)cc(Cl)c1O | 1.45 µM (active) | 
CCCCCC(C)OC(=O)COc1ccc(Cl)c2cccnc12 (stereo not given) |  | inactive
CC1=NN(c2ccccc2)C(=O)C1 |  | inactive
Cc1cc(C(C)(C)C)c(O)c(C(C)(C)C)c1 |  | inactive
COCN(COC)c1nc(N(COC)COC)nc(N(COC)COC)n1 |  | inactive
CC(C)(C)C1CCCCC1O (stereo not given) |  | inactive
COC(=O)CC(C(C)=O)C(=O)OC (stereo not given) |  | inactive
OCC1CCC(CO)CC1 (stereo not given) |  | inactive
CCCCCCCCCCCCOC(=O)c1cc(O)c(O)c(O)c1 | 48.3 µM (active) and 77 µM (active) | 
CCC(=O)C=Cc1ccc(OC)cc1 |  | inactive
